# A number with no mark means an inactive call. Records with an inconclusive call do not appear. Where a call stands in place of a potency, no number is given. Active and inactive are the calls of the source. Unless noted, calls come from the whole dose curve; as a rule, active = well fitted curve in the direction sought with a large enough effect in the repeat runs; inconclusive = weak or mixed curves; inactive = no such curve, though single readings can be large; an effect the other way counts as inactive or inconclusive.
# Key:
# [1] = qHTS assay for small molecule agonists of the p53 signaling pathway (AID 651631; calls by dose curve; note: nearly all actives have a fitted effect of over 15% in size)
# Method in brief: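 HCT-116 cells carrying a beta-lactamase reporter under p53 response elements were dosed with compound for 16 h at 37 °C. LiveBLAzer B/G FRET substrate was then added for 2 h at room temperature, and fluorescence intensity was read to detect pathway agonism.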
# [2] = qHTS assay for small molecules that induce genotoxicity in human embryonic kidney cells expressing luciferase-tagged ATAD5 (AID 651632); note: nearly all actives have a fitted effect of over 15% in size
# Method in brief: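 Concentration-response screen for ATAD5 upregulation in HEK293T luciferase reporter cells; 16 hr treatment at 37C, then luminescence after 30 min with Amplite at room temperature.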
# [3] = qHTS assay for small molecule agonists of the p53 signaling pathway - cell viability (AID 651633; calls by dose curve;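 note: p53RE-bla HCT reporter cells with a stable beta-lactamase p53 reporter; series mostly up to about 83 µM; nearly all actives have a fitted effect of over 30% in size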)
# Method in brief: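 p53RE-bla cells, seeded at 4,000 per well and rested 5 h at 37 C/5% CO2, received compounds in DMSO for 16 h at 37 C. CellTiter-Glo was then added, and luminescence was read after 30 min at room temperature to gauge cytotoxicity.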
# [4] = qHTS assay for small molecules that induce genotoxicity in human embryonic kidney cells expressing luciferase-tagged ATAD5 - cell viability (AID 651634; calls by dose curve; note: nearly all actives have a fitted effect of over 25% in size)
# Method in brief: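 15.5 hr compound or vehicle exposure of HEK293T cells expressing luciferase-tagged ATAD5 at 37C; live-cell protease activity is read by fluorescence after 30 min of CellTiter-Fluor.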
# [5] = qHTS assay for small molecule disruptors of the mitochondrial membrane potential - cell viability (AID 720634; calls by dose curve;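 note: human HepG2 liver cancer cells; series mostly up to about 83 µM; nearly all actives have a fitted effect of over 20% in size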)
# Method in brief: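 In this qHTS format, HepG2 cells plated overnight were pinned with compound, incubated 1 hr, and assayed for ATP luminescence with CellTiter-Glo after m-MPI dye addition.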
# [6] = qHTS assay for small molecule disruptors of the mitochondrial membrane potential (AID 720635); note: potency is the fitted concentration of half-maximal effect
# Method in brief: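 HepG2 cells (2,000/well) attached overnight at 37C, then took compound for 1 hr at 37C, 5% CO2. Mito-MPS dye was added for 30 min; fluorescence was read at 490/535 nm (monomers) and 540/590 nm (aggregates).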
# [7] = qHTS assay to test for compound auto fluorescence at 590 nm (red) in HepG2 cells (AID 720674)
# Method in brief: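 Compound auto-fluorescence is scored relative to Rose Bengal sodium, measured at 540/590 nm in live HepG2 cultures after 1 hr compound contact (37 C, 5% CO2).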
# [8] = qHTS assay to test for compound auto fluorescence at 460 nm (blue) in HEK293 cells (AID 720678)
# Method in brief: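 After cell attachment (4-5 hr, 37C), compounds were pinned onto HEK293 monolayers in 10% dialyzed FBS medium. The blue channel (405/460 nm) was read following overnight culture. Equivalency was calculated against triamterene.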
# [9] = qHTS assay to test for compound auto fluorescence at 590 nm (red) in HEK293 cells (AID 720679)
# Method in brief: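 Plates of HEK293 cells (10% dialyzed FBS) are treated with 23 nL compound or DMSO vehicle after a 4-5 hr attachment period, incubated overnight at 37C, and read for red fluorescence at 540/590nm.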
# [10] = qHTS assay to test for compound auto fluorescence at 535 nm (green) in HepG2 cells (AID 720675)
compound,measurement,setting,value
COC(=O)c1c(C)cc(O)c(C)c1O,Potency,[1],inactive
same,Potency,[2],inactive
same,outcome,[3],inactive
same,outcome,[4],inactive
same,outcome,[5],inactive
same,Potency,[6],12.2 µM (active)
same,outcome,[7],inactive
same,outcome,[8],inactive
same,outcome,[9],inactive
CCO/C=C1\N=C(c2ccccc2)OC1=O,Potency,[1],inactive
same,Potency,[2],inactive
same,outcome,[3],inactive
same,outcome,[4],inactive
same,outcome,[5],inactive
same,Potency,[6],inactive
same,outcome,[7],inactive
same,outcome,[8],inactive
same,outcome,[9],inactive
CCOC(=O)CC(C(C)=O)C(C)=O,Potency,[1],inactive
same,Potency,[2],inactive
same,outcome,[3],inactive
same,outcome,[4],inactive
same,outcome,[5],inactive
same,Potency,[6],inactive
same,outcome,[7],inactive
same,outcome,[10],inactive
same,outcome,[8],inactive
same,outcome,[9],inactive
O=CN1CCCCC1,Potency,[1],inactive
same,Potency,[2],inactive
same,outcome,[3],inactive
same,outcome,[4],inactive
same,outcome,[5],inactive
same,Potency,[6],inactive
same,outcome,[7],inactive
same,outcome,[10],inactive
same,outcome,[8],inactive
same,outcome,[9],inactive
CC(O)CCCCn1c(=O)c2c(ncn2C)n(C)c1=O (configuration not stated),Potency,[1],inactive
same,Potency,[2],inactive
same,outcome,[3],inactive
same,outcome,[4],inactive
same,outcome,[5],inactive
same,Potency,[6],inactive
same,outcome,[7],inactive
same,outcome,[10],inactive
same,outcome,[8],inactive
same,outcome,[9],inactive
CN(C)CCc1c[nH]c2ccc(CS(=O)(=O)N3CCCC3)cc12,Potency,[1],inactive
same,Potency,[2],inactive
same,outcome,[3],inactive
same,outcome,[4],inactive
same,outcome,[5],inactive
same,Potency,[6],inactive
same,outcome,[7],inactive
same,outcome,[8],inactive
same,outcome,[9],inactive
C[C@]12C=CC(=O)C=C1[C@@H](F)C[C@@H]1[C@@H]2[C@@H](O)C[C@@]2(C)[C@H]1CC[C@]2(O)C(=O)CO,Potency,[1],inactive
same,Potency,[2],inactive
same,outcome,[3],inactive
same,outcome,[4],inactive
same,outcome,[5],inactive
same,Potency,[6],inactive
same,outcome,[7],inactive
same,outcome,[10],inactive
same,outcome,[8],inactive
same,outcome,[9],inactive
CCCCN(CCCC)CCCCCCN(CCCC)CCCC,Potency,[1],inactive
same,Potency,[2],inactive
same,outcome,[3],inactive
same,outcome,[4],inactive
same,outcome,[5],inactive
same,Potency,[6],inactive
same,outcome,[7],inactive
same,outcome,[10],inactive
same,outcome,[8],inactive
same,outcome,[9],inactive
NCC1CCC(C(=O)Oc2ccc(CCC(=O)O)cc2)CC1 (configuration not stated),Potency,[1],inactive
same,Potency,[2],inactive
same,outcome,[3],inactive
same,outcome,[4],inactive
same,outcome,[5],inactive
same,Potency,[6],inactive
same,outcome,[7],inactive
same,outcome,[8],inactive
same,outcome,[9],inactive
CCCC(=O)C(CC)Sc1ccoc1C (configuration not stated),Potency,[1],inactive
same,Potency,[2],inactive
same,outcome,[3],inactive
same,outcome,[4],inactive
same,outcome,[5],inactive
same,Potency,[6],inactive
same,outcome,[7],inactive
same,outcome,[10],inactive
same,outcome,[8],inactive
same,outcome,[9],inactive
O=P(O)(O)C(O)(Cc1cccnc1)P(=O)(O)O,Potency,[1],inactive
same,Potency,[2],inactive
same,outcome,[3],inactive
same,outcome,[4],inactive
same,outcome,[5],inactive
same,Potency,[6],inactive
same,outcome,[7],inactive
same,outcome,[10],inactive
same,outcome,[8],inactive
same,outcome,[9],inactive
COC(=O)c1ccccc1Cl,Potency,[1],inactive
same,Potency,[2],inactive
same,outcome,[3],inactive
same,outcome,[4],inactive
same,outcome,[5],inactive
same,outcome,[7],inactive
same,outcome,[10],inactive
same,outcome,[8],inactive
same,outcome,[9],inactive
C=CC(=O)OCC[N+](C)(C)C,Potency,[1],inactive
same,Potency,[2],inactive
same,outcome,[3],inactive
same,outcome,[4],inactive
same,outcome,[5],inactive
same,outcome,[7],inactive
same,outcome,[10],inactive
same,outcome,[8],inactive
same,outcome,[9],inactive
Clc1cc(Cl)c(Cl)c(Cl)c1Cl,Potency,[1],inactive
same,Potency,[2],inactive
same,outcome,[3],inactive
same,outcome,[4],inactive
same,outcome,[5],inactive
same,outcome,[7],inactive
same,outcome,[10],inactive
same,outcome,[8],inactive
same,outcome,[9],inactive
CCCCCCC(O)CO (configuration not stated),Potency,[1],inactive
same,Potency,[2],inactive
same,outcome,[3],inactive
same,outcome,[4],inactive
same,outcome,[5],inactive
same,outcome,[7],inactive
same,outcome,[10],inactive
same,outcome,[8],inactive
same,outcome,[9],inactive
CC(C)(O)CCCC1=CCC(C=O)CC1 (configuration not stated),Potency,[1],inactive
same,Potency,[2],inactive
same,outcome,[3],inactive
same,outcome,[4],inactive
same,outcome,[5],inactive
same,outcome,[7],inactive
same,outcome,[10],inactive
same,outcome,[8],inactive
same,outcome,[9],inactive
CCCCC(CC)CCC(CC(C)C)OS(=O)(=O)O (configuration not stated),Potency,[1],inactive
same,Potency,[2],inactive
same,outcome,[3],inactive
same,outcome,[4],inactive
same,outcome,[5],inactive
same,outcome,[7],inactive
same,outcome,[10],inactive
same,outcome,[8],inactive
same,outcome,[9],inactive
CC[N+](C)(CC)CC,Potency,[1],inactive
same,Potency,[2],inactive
same,outcome,[3],inactive
same,outcome,[4],inactive
same,outcome,[5],inactive
same,outcome,[7],inactive
same,outcome,[10],inactive
same,outcome,[8],inactive
same,outcome,[9],inactive
O=C1c2ccccc2C(=O)N1CO,Potency,[1],inactive
same,Potency,[2],inactive
same,outcome,[3],inactive
same,outcome,[4],inactive
same,outcome,[5],inactive
same,outcome,[7],inactive
same,outcome,[10],inactive
same,outcome,[8],inactive
same,outcome,[9],inactive
O=C(O)P(=O)(O)O,Potency,[1],inactive
same,Potency,[2],inactive
same,outcome,[3],inactive
same,outcome,[4],inactive
same,outcome,[5],inactive
same,outcome,[7],inactive
same,outcome,[10],inactive
same,outcome,[8],inactive
same,outcome,[9],inactive
O=S(=O)(O)c1ccc(Cl)cc1,Potency,[1],inactive
same,Potency,[2],inactive
same,outcome,[3],inactive
same,outcome,[4],inactive
same,outcome,[5],inactive
same,outcome,[7],inactive
same,outcome,[10],inactive
same,outcome,[8],inactive
same,outcome,[9],inactive
CCN1CCN(C(=O)N[C@@H](C(=O)N[C@@H]2C(=O)N3C(C(=O)O)=C(CSc4nnnn4C)CS[C@H]23)c2ccc(O)cc2)C(=O)C1=O,Potency,[1],inactive
same,Potency,[2],inactive
same,outcome,[3],inactive
same,outcome,[4],inactive
same,outcome,[5],inactive
same,outcome,[7],inactive
same,outcome,[10],inactive
same,outcome,[8],inactive
same,outcome,[9],inactive
CN1C(CCl)Nc2cc(Cl)c(S(N)(=O)=O)cc2S1(=O)=O (configuration not stated),Potency,[1],inactive
same,Potency,[2],inactive
same,outcome,[3],inactive
same,outcome,[4],inactive
same,outcome,[5],inactive
same,outcome,[7],inactive
same,outcome,[10],inactive
same,outcome,[8],inactive
same,outcome,[9],inactive
CC1(C)CC(N)CC(C)(C)N1,Potency,[1],inactive
same,Potency,[2],inactive
same,outcome,[3],inactive
same,outcome,[4],inactive
same,outcome,[5],inactive
same,outcome,[7],inactive
same,outcome,[10],inactive
same,outcome,[8],inactive
same,outcome,[9],inactive
CN(C)CCCN(C)C,activation,[1],3.19% [at 8.3 µM]
same,activation,[2],-0.426% [at 8.08 µM]
same,"activity change, negative = cytotoxicity",[3],10.5% [at 8.08 µM]
same,"activity, negative = cytotoxicity",[4],29.6% [at 8.08 µM]
same,"activity change, negative = cytotoxicity",[5],7.6% [at 8.08 µM]
same,"fluorescence, relative to Rose Bengal",[7],-1.07% [at 3.72 µM]
same,"fluorescence, % of fluorescein control",[10],-0.223% [at 3.72 µM]
same,"fluorescence, % of triamterene",[8],-0.32% [at 3.72 µM]
same,"fluorescence, % of fluorescent control",[9],-0.954% [at 3.72 µM]
